In PubChem BioAssay AID504389 (National Center for Advancing Translational Sciences (NCATS), 2011):
Inconclusive results are not listed. The source made the active and inactive calls. Calls follow the shape of the dose curve; as a rule, active = well fitted curve in the direction sought with a large enough effect; inconclusive = small, poorly fitted or top-dose-only effect, or effect the other way, or another doubt; inactive = no such curve, though single readings can be large or run the other way.

Molecular target: Thyrotropin receptor (Homo sapiens) (UniProt P16473)
Sequence (P16473 whole entry, looked up): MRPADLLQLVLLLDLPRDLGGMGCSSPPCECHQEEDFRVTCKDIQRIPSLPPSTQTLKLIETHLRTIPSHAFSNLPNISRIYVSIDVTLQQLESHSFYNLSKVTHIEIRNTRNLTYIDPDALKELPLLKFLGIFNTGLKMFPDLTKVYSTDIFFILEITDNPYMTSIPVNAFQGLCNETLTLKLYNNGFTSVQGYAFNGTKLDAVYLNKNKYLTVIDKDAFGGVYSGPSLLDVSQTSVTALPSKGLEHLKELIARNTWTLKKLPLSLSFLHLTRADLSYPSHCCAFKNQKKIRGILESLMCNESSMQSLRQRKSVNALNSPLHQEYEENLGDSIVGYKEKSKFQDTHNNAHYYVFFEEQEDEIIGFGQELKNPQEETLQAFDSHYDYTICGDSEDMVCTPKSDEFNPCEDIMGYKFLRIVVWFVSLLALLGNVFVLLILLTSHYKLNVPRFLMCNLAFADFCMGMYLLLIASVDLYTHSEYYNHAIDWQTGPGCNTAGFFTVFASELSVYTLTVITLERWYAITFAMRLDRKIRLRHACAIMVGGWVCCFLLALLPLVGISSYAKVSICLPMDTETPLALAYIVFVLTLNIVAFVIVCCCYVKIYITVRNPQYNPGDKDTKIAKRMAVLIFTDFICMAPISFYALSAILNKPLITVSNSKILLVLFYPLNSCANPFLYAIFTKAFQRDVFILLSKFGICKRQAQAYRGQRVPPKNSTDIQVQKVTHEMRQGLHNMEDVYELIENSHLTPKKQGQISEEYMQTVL
Assay: qHTS Assay for Antagonists of the Thyroid Stimulating Hormone Receptor: SAR for Probe
Details: HEK293-TSHR, TSH-stimulated cAMP HTRF, 2 h; series mostly up to 57.5 µM; activity change, negative = inhibition: at the top concentration
Excerpt: TSH is an alpha/beta heterodimeric glycoprotein hormone secreted from the anterior pituitary gland which belongs to the glycoprotein hormone family. The actions of TSH are mediated by a seven-transmembrane receptor, which upon TSH binding couples preferentially to the G-alpha (s) protein (Gs), resulting in activation of adenylate cyclase and increase in cyclic adenosine 3', 5' monophosphate (cAMP). The TSH receptor (THSR) is mainly expressed in thyroid follicular cells and regulates their growth and function. This cell based assay was conducted on a TSHR transfected HEK 293 cell line, measuring cAMP stimulation using antibody-based Homogeneous Time Resolved Fluorescence (HTRF). Our goal is to identify small molecules that will inhibit (antagonize) the thyroid-stimulating hormone receptor (TSHR), a member of the 7 transmembrane-spanning receptor (7TMR) family of cell surface receptors. TSHR-mediated hyperthyroidism is important in thyroid pathology. The development of small molecule antagonists of TSHR may lead to therapeutic approaches for TSHR-mediated hyperthyroidism caused by constitutively activating mutations or stimulating auto-antibodies associated with Graves' disease. Graves' disease is the leading cause of hyperthyroidism and is caused by autoantibodies that stimulate TSHR (TsAbs) causing thyroid growth and unregulated overproduction of thyroid hormones and existing treatments have liabilities (agranulocytosis). In addition, TSHRs are known to be expressed in multiple extrathyroidal tissues including bone, brain, kidney, testis, fat and cells of the immune system but the role of the TSHR in these tissues is not clear. Therefore, TSHR antagonists/inverse agonists could be used as probes of extrathyroidal TSHR function. Finally, TSHR inverse agonists, which are a subclass of antagonists that inhibit agonist-independent (or basal or constitutive) TSHR signaling, could be used to inhibit TSH-independent signaling in patients with recurrent or metastatic thyroid cancer who are receiving thyroid hormone to suppress TSH. The present assay presents confirmation data for analogues of series of interest in the primary screening assay.
An anti cAMP antibody contains a fluorescent cryptate tag (excitation 337 nm; emission 620 nm) and the acceptor is cAMP-d2 (excitation 620 nm; emission 665 nm). When antibody and cAMP-d2 interact and are excited by a 337 nm light, a FRET occurs resulting in emission at 665 nm. The assay is competition between cAMP-d2 and cAMP (from the cell lysate). The homogeneous protocol allows for one step dispense after stimulation that is automation friendly. Step, Parameter, Value, Description 1, Cells, 3 uL, 2000 TSHR freshly harvested cells/well 1536 TC treated White solid bottom plate (Cells resuspended in 10 mM HEPES buffered HBSS and 70 uM RO 20-1724) 2, Compound, 23 nL, Libraries and controls 3, Compound, 1 uL, EC80 TSH (4 nM final) 4, Time, 2 hours, 37C 5, Reagent, 2 uL, cAMP antibody diluted 1:20 in lysis buffer 6, Time, 30 minutes, Room temperature 7, Detector, HTRF settings, Viewlux

Structure (SMILES)	activity change, negative = inhibition	Potency
COc1ccc(C2Nc3cccc(O)c3C(=O)N2Cc2ccco2)cc1COc1c(C)cc(NC(C)=O)cc1C (stereo not given)	-5.28% (inactive)	
COc1ccc(CN(Cc2ccccc2)C(=O)CN2CCN(C)CC2)cc1COc1ccc(NC(C)=O)cc1	2.86% (inactive)	
COc1ccc(C2Nc3ccccc3C(=O)N2Cc2ccccc2)cc1COc1ccc(NC(=O)c2ccccc2)cc1 (stereo not given)	1.27% (inactive)	
COc1ccc(C2Nc3ccccc3C(=O)N2Cc2ccccc2)cc1COc1c(C)cc(NC(C)=O)cc1C (stereo not given)	-2.91% (inactive)	
COc1ccc(C2Nc3ccccc3C(=O)N2Cc2ccco2)cc1 (stereo not given)	1.84% (inactive)	
COc1ccc(C2Nc3ccccc3C(=O)N2Cc2ccc(C(F)(F)F)o2)cc1COc1c(C)cccc1C (stereo not given)	-13% (inactive)	
COc1ccc(-c2nc3ccccc3c(=O)n2Cc2ccco2)cc1COc1c(C)cccc1C	-1.63% (inactive)	
COc1ccc(C2Nc3ccccc3C(=O)N2Cc2ccco2)cc1COc1ccccc1 (stereo not given)	-5.86% (inactive)	
COc1ccc(C2Nc3ccccc3C(=O)N2Cc2cccs2)cc1COc1c(C)cc(NC(C)=O)cc1C (stereo not given)	-13.2% (inactive)	
COc1ccc(C2Nc3ccccc3C(=O)N2Cc2ccco2)cc1COc1ccccc1C (stereo not given)	-6.42% (inactive)	
COc1ccc(O)c(-c2nc3ccccc3c(=O)n2Cc2ccccc2)c1	2.81% (inactive)	
COc1ccc(C2Nc3ccccc3C(=O)N2Cc2ccccn2)cc1COc1c(C)cccc1C (stereo not given)	-8.52% (inactive)	
COc1ccc(CN(Cc2ccccc2)S(=O)(=O)c2ccccc2)cc1COc1ccc(NC(C)=O)cc1	1.9% (inactive)	
COc1ccc(CN2C(=O)N(c3ccccc3)C(=O)C2c2ccccc2)cc1COc1ccc(NC(C)=O)cc1 (stereo not given)	0.387% (inactive)	
COc1ccc(C2Nc3ccccc3C(=O)N2Cc2ccccc2)cc1COc1ccc(Cl)cc1 (stereo not given)	0.804% (inactive)	
O=c1c2ccccc2nc(-c2ccccc2O)n1Cc1ccccc1	3.37% (inactive)	
Cc1cccc(C)c1OCc1cccc(C2Nc3ccccc3C(=O)N2Cc2ccco2)c1 (stereo not given)		32.6 µM (active)
COc1ccc(C2Nc3ccccc3C(=O)N2Cc2ccco2)cc1COc1c(C)cc(NC(C)=O)cc1C (stereo not given)		36.6 µM (active)
COc1ccc(C2Nc3ccccc3C(=O)N2Cc2ccco2)cc1COc1ccc([N+](=O)[O-])cc1 (stereo not given)	1.43% (inactive)	
COc1ccc(C2Nc3cccc(OC)c3C(=O)N2Cc2ccco2)cc1COc1c(C)cc(NC(C)=O)cc1C (stereo not given)	-4.71% (inactive)	

Structure (SMILES)	activity change, negative = inhibition	Potency
COc1ccc(C2Nc3ccccc3C(=O)N2Cc2ccc3c(c2)OCO3)cc1COc1c(C)cc(NC(C)=O)cc1C (stereo not given)	-4.42% (inactive)	
COc1ccc(C2Nc3ccccc3C(=O)N2CCCN(C)C)cc1COc1c(C)cc(NC(C)=O)cc1C (stereo not given)	-1.88% (inactive)	
COc1ccc(C2Nc3ccccc3C(=O)N2CCO)cc1COc1ccc(NC(C)=O)cc1 (stereo not given)	6.37% (inactive)	
COc1ccc(OCc2cc(C3Nc4ccccc4C(=O)N3Cc3ccccc3)ccc2OC)cc1 (stereo not given)	0.228% (inactive)	
COc1cccc(CN2C(=O)c3ccccc3NC2c2ccc(OC)c(COc3c(C)cc(NC(C)=O)cc3C)c2)c1 (stereo not given)	-4.12% (inactive)	
COc1ccc(CN2C(=O)c3ccccc3NC2c2ccc(OC)c(COc3c(C)cc(NC(C)=O)cc3C)c2)cc1 (stereo not given)	-1.26% (inactive)	
COc1ccc(C2NC(=O)c3ccccc3N2)cc1COc1c(C)cc(NC(C)=O)cc1C (stereo not given)	-2.55% (inactive)	
Nc1ccccc1C(=O)NCc1ccco1	1.62% (inactive)	
COc1ccc(C2Nc3ccccc3C(=O)N2CCO)cc1COc1c(C)cc(NC(C)=O)cc1C (stereo not given)	-4.88% (inactive)	
COc1ccc(CN(Cc2ccccc2)C(=O)c2ccc(NC(C)=O)cc2)cc1COc1ccc(NC(C)=O)cc1	6.21% (inactive)	
COCCN1C(=O)c2ccccc2NC1c1ccc(OC)c(COc2c(C)cc(NC(C)=O)cc2C)c1 (stereo not given)		46.1 µM (active)
COc1ccc(C2Nc3ccccc3C(=O)N2Cc2ccccc2)cc1COc1cccc(C)c1 (stereo not given)	0.0298% (inactive)	
COc1ccc(C2Nc3ccccc3C(=O)N2Cc2ccco2)cc1COc1c(C(C)C)cccc1C(C)C (stereo not given)	-9.22% (inactive)	
COc1ccc(C2Nc3ccccc3C(=O)N2CCCN(C)C)cc1COc1ccc(NC(C)=O)cc1 (stereo not given)	1.85% (inactive)	
COc1ccc(O)c(C2Nc3ccccc3C(=O)N2Cc2ccccc2)c1 (stereo not given)	2.33% (inactive)	
COc1ccc(C2Nc3ccccc3C(=O)N2Cc2ccccc2OC)cc1COc1c(C)cc(NC(C)=O)cc1C (stereo not given)	-7.63% (inactive)	
COc1ccc(C2Nc3ccccc3C(=O)N2Cc2cccnc2)cc1COc1c(C)cccc1C (stereo not given)		36.6 µM (active)
COc1ccc(C2Nc3ccccc3C(=O)N2Cc2cccs2)cc1COc1c(C)cccc1C (stereo not given)	-18.8% (inactive)	
COc1cccc(CCN2C(=O)c3ccccc3NC2c2ccc(OC)c(COc3c(C)cc(NC(C)=O)cc3C)c2)c1 (stereo not given)	-3.34% (inactive)	
COc1ccc(C(=O)O)cc1COc1ccc(NC(C)=O)cc1	1.98% (inactive)	
